Assay results reported in PubChem BioAssay AID651692 (Broad Institute, 2012).
Measured potencies and affinities stand elsewhere. Activity calls are given as the source filed them.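 How the source made its calls: active means fitted half-maximal concentration for loss of cell signal no higher than twice the top valid tested concentration; inconclusive means flat curve at 30 to 70% inhibition, or poor fit; inactive means flat within 30%, signal rise, or potency above limit.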

assay: MDA-MB-231 cell growth inhibition, dose response, cytotoxicity control for RAD54 inhibitor project, CellTiter-Glo luminescence, cherry-pick (AID 651692); settings: MDA-MB-231 viability, 24 h; series mostly up to 26 µM; activity change, negative = growth inhibition: at the top concentration;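 further: 0% = median of sample compound wells and -100% = staurosporine control wells; more negative values mean stronger loss of viable cell signal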

SMILES | activity change, negative = growth inhibition
CC1CCN(CCCNC(=O)c2cc3c(=O)n(C)c4ccccc4c3n2C)CC1 | -4.97% (inactive)
CCN(CC)CCN1CCN(c2cncc(-c3cccc(N)c3)n2)CC1 | 3.21% (inactive)
Cc1ccc(Nc2cc(C)nc3c(C)cccc23)cc1 | -0.834% (inactive)
CCN1CCN(CCCNC(=O)c2cc3c(=O)[nH]c4ccccc4c3s2)CC1 | -5.85% (inactive)
CC1CCCCN1CCNC(=O)c1cc2c(=O)n(C)c3ccccc3c2n1C (centres undefined) | -12.9% (inactive)
CCN1CCN(C(=S)Nc2ccc3nc(N4CCN(C)CC4)cc(C)c3c2)CC1 | -0.729% (inactive)
Cc1ccc(S(=O)(=O)NCCCNS(=O)(=O)c2ccccc2[N+](=O)[O-])cc1 | 5.81% (inactive)
O=c1cc(CSc2n[nH]c(=O)n2C2CC2)c2ccc(O)cc2o1 | 2.63% (inactive)
CCn1c(=O)c2cc(C(=O)NCCN(C)C)sc2c2ccccc21 | -8.99% (inactive)
Cc1cc(Nc2ccc3c(c2)OCCO3)c2cccc(C)c2n1 | -8.03% (inactive)
CCCNc1nc2nc3ccccn3c(=O)c2cc1C(=O)NCCN1CCOCC1 | 8.92% (inactive)
O=C(NCCCN1CCCC1)c1cc2c(Cl)nc3ccccc3c2s1 | -12.5% (inactive)
CCOC(=O)c1cnc2ccc(C)cc2c1NCCN1CCOCC1 | 6.54% (inactive)
CCN(CC)CC(=O)Nc1cc(N(C)C)nc2ccccc12 | 9.38% (inactive)
COc1ccc2nc(C)cc(Nc3ccc(C)cc3)c2c1 | 3.03% (inactive)
CCOC(=O)c1c(CN2CCCCC2)n(C)c2cc(Br)c(OC)cc12 | 7.42% (inactive)
Nc1c(C(=O)NCCN2CCOCC2)c2nc3ccccc3nc2n1-c1ccc2c(c1)OCO2 | -0.672% (inactive)
Cn1c(C(=O)NCCCN2CCOCC2)cc2c(=O)n(C)c3ccccc3c21 | 1.53% (inactive)
CN(C)CCNC(=O)c1cccc(-c2cnc3c(NC=O)cc(-c4ccc(C(=O)N5CCOCC5)cc4)cn23)c1 | -0.135% (inactive)
Cc1nc2ccccc2c2oc(C(=O)NCCCN3CCC(C)CC3)cc12 | 3.18% (inactive)

SMILES | activity change, negative = growth inhibition
COC(=O)c1c(NC(=O)c2ccco2)sc2c1CCN(C(C)C)C2 | -0.516% (inactive)
NC1CCN(c2c(F)cc3c(=O)c(C(=O)O)cn(C4CC4)c3c2Cl)C1 (centres undefined) | 16% (inactive)
CN(C)CCNc1cc(-c2ccncc2)nc2ccccc12 | 13.6% (inactive)
Cc1cccn2c(=O)c3cc(C(=O)NCc4ccccc4)c(=N)n(CCCN4CCOCC4)c3nc12 | 0.872% (inactive)
COc1ccccc1C1=NOC(Cn2c(NCCCO)nc3c2c(=O)n(C)c(=O)n3C)C1 (centres undefined) | 3.77% (inactive)
CCOC(=O)c1cnc2c(C)cc(C)cc2c1NCCCN1CCOCC1 | 13.4% (inactive)
O=C1c2cccc3cccc(c23)C(=O)N1CCCn1ccnc1 | 11.9% (inactive)
CN(C)CCSc1nc(N)c2c3c(sc2n1)CN(C)CC3 | 1.23% (inactive)
CCCN(CCC)CCCNC(=O)c1cc2cc3ccc(OC)cc3nc2o1 | 2.73% (inactive)
O=c1c2ccccc2oc2cc(NCCCN3CCOCC3)ccc12 | 6.64% (inactive)
CCOC(=O)c1cnc2c(ccc3ccccc32)c1NCCCN(C)C | 5.51% (inactive)
CC(N)c1csc(Nc2nncc3ccccc23)n1 (centres undefined) | -7.02% (inactive)
CCCCN(C)CCNC(=O)c1cc2cc3ccc(OC)cc3nc2o1 | 5.69% (inactive)
O=C(Nc1ccc(C2=NCCN2)cc1)c1ccc(C(=O)Nc2ccc(C3=NCCN3)cc2)c(Cl)c1 | 12.8% (inactive)
c1ccc(-c2nnc(SCc3nc4ccccc4[nH]3)o2)cc1 | 13.1% (inactive)
CCN(CC)CCNc1ccc(CO)c2oc3ccccc3c(=O)c12 | -0.916% (inactive)
CCN(CC)Cc1cc2[nH]c3c4ccc(Cl)cc4ncc3c2cc1OC | 2.58% (inactive)
CCN(CC)CCNc1ccc(CO)c2sc3ccccc3c(=O)c12 | -3.91% (inactive)
CCOCCCNC(=S)Nc1ccc2nc(N3CCN(CC)CC3)cc(C)c2c1 | -7.04% (inactive)
